Measured values as given in the supplement of paper PMC12494721.
Structures can show the parent of a compound that is named as a salt.

How the values were obtained:
Conditions in all cases: incubation time: 27 h, anaerobic, 37 °C;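 for the amine columns active = adjusted P below 0.05 in both replicates with a change the same way and a mean fold change under 0.8 or over 1.25; inactive = the rest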
[1] = test system: Clostridium sporogenes DSM 1664; assay: growth (OD595) fold change vs plate DMSO controls (fold change (ratio)); higher = more growth
Outline: (§1)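 The 96-well mGAM cultures had been kept anaerobic for 27 h at 37 °C before being shaken and read at 595 nm. Blank subtraction, compound background correction with 20 µM compound solutions in water, and a calibration factor of 5 turned the readings into OD. Growth is given as the fold change versus the median of plate DMSO controls. Fold changes above 1.5 were set to NA, and the values are means of 2 biological replicates.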

[2] = test system: Escherichia coli IAI1; assay: as above
Outline: as §1

[3] = test system: Klebsiella aerogenes DSM 30053; assay: as above
Outline: as §1

[4] = test system: Ruminococcus gnavus DSM 108212; assay: as above
Outline: as §1

[5] = test system: Klebsiella aerogenes DSM 30053; assay: fold change of Histamine concentration vs plate DMSO controls (fold change (ratio)); higher = more amine produced, active = hit call of the paper (significant change in both replicates, either direction)
Outline: (§2)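 Amine values are fold changes relative to DMSO-only wells on the same plate. They derive from 27 h, 37 °C anaerobic mGAM cultures of four gut bacterial strains in 80 µL wells, dosed at 20 µM final, or 50 µM final for sweeteners. Extraction of the whole culture, LC–triple-quadrupole MS in dynamic MRM mode, external calibration curves and within-batch drift correction were used, with 2 biological replicates averaged.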

[6] = test system: Clostridium sporogenes DSM 1664; assay: fold change of Tryptamine concentration vs plate DMSO controls (fold change (ratio)); higher = more amine produced, active = hit call of the paper (significant change in both replicates, either direction)
Outline: as §2

[7] = test system: Ruminococcus gnavus DSM 108212; assay: as above
Outline: as §2

[8] = test system: Escherichia coli IAI1; assay: fold change of Putrescine concentration vs plate DMSO controls (fold change (ratio)); higher = more amine produced, active = hit call of the paper (significant change in both replicates, either direction)
Outline: as §2

[9] = test system: Klebsiella aerogenes DSM 30053; assay: as above
Outline: as §2

[10] = test system: Escherichia coli IAI1; assay: fold change of Cadaverine concentration vs plate DMSO controls (fold change (ratio)); higher = more amine produced, active = hit call of the paper (significant change in both replicates, either direction)
Outline: as §2

[11] = test system: Klebsiella aerogenes DSM 30053; assay: as above
Outline: as §2

[12] = test system: Ruminococcus gnavus DSM 108212; assay: fold change of 2-Phenylethylamine concentration vs plate DMSO controls (fold change (ratio)); higher = more amine produced, active = hit call of the paper (significant change in both replicates, either direction)
Outline: as §2

Structure (SMILES)	growth [1]	growth [2]	growth [3]	growth [4]	fold change of Histamine concentration [5]	fold change of Tryptamine concentration [6]	fold change of Tryptamine concentration [7]	fold change of Putrescine concentration [8]	fold change of Putrescine concentration [9]	fold change of Cadaverine concentration [10]	fold change of Cadaverine concentration [11]	fold change of 2-Phenylethylamine concentration [12]
CC(C[N+](C)(C)C)OC(N)=O (stereo unspecified) [Bethanechol chloride] (20 µM)	0.85	0.962	0.937	0.707	0.98 (inactive)	1.01 (inactive)	1.01 (inactive)	1.03 (inactive)	1.01 (inactive)	1 (inactive)	1 (inactive)	1.01 (inactive)
Cc1cn[nH]c1 [Fomepizole] (20 µM)	0.879	0.987	0.971	1.15	1.03 (inactive)	1.03 (inactive)	1.01 (inactive)	0.999 (inactive)	0.995 (inactive)	1.02 (inactive)	0.986 (inactive)	0.988 (inactive)
CCOC(=O)O[C@]1(C(=O)OCCl)CC[C@H]2[C@@H]3CCC4=CC(=O)C=C[C@]4(C)[C@H]3[C@@H](O)C[C@@]21C [Loteprednol etabonate] (20 µM)	1.29	1.26	1.08	1.08	0.899 (inactive)	1.03 (inactive)	1.01 (inactive)	1.25 (inactive)	1 (inactive)	0.955 (inactive)	1.01 (inactive)	1.02 (inactive)
O=C1NCCN1CCN1CCC(c2cn(-c3ccc(F)cc3)c3ccc(Cl)cc23)CC1 [Sertindole] (20 µM)	0.981	1.05	1.09	1.16	0.923 (inactive)	0.952 (inactive)	0.908 (inactive)	1.31 (inactive)	0.982 (inactive)	0.999 (inactive)	1 (inactive)	1.09 (inactive)
CC(C)c1ccc2oc3nc(N)c(C(=O)O)cc3c(=O)c2c1 [Amlexanox] (20 µM)	0.911	1.2	1.05	0.857	0.877 (inactive)	1.07 (inactive)	1.03 (inactive)	1.1 (inactive)	0.984 (inactive)	0.957 (inactive)	1.03 (inactive)	1.02 (inactive)
C=CCOc1ccccc1OCC(O)CNC(C)C (stereo unspecified) [Oxprenolol hydrochloride] (20 µM)	0.929	0.97	0.986	0.945	1.02 (inactive)	1.08 (inactive)	1.05 (inactive)	1.01 (inactive)	1 (inactive)	1.02 (inactive)	0.988 (inactive)	1.04 (inactive)
CCN1CCC[C@H]1CNC(=O)c1c(OC)ccc(Br)c1OC [Remoxipride hydrochloride] (20 µM)	1.09	1.03	0.988	1.01	1.04 (inactive)	0.946 (inactive)	0.945 (inactive)	0.998 (inactive)	1.02 (inactive)	1.03 (inactive)	0.989 (inactive)	0.92 (inactive)
CCSc1ccc2c(c1)N(CCCN1CCN(C)CC1)c1ccccc1S2 [Thiethylperazine maleate] (20 µM)	1.26	1.05	1.17	0.847	1.01 (inactive)	0.971 (inactive)	0.851 (inactive)	1.07 (inactive)	1.07 (inactive)	1.06 (inactive)	1.05 (inactive)	0.915 (inactive)
N[C@H]1CONC1=O [(S,-) Cycloserine] (20 µM)	0.942	0.968	0.982	0.975	0.94 (inactive)	0.954 (inactive)	0.905 (inactive)	1.02 (inactive)	1.07 (inactive)	0.959 (inactive)	1.05 (inactive)	0.81 (inactive)
O=C(CCCl)NCc1ccccc1 [Beclamide] (20 µM)	1.18	1.02	1	1.07	1.03 (inactive)	1.02 (inactive)	1.02 (inactive)	1.01 (inactive)	1.01 (inactive)	1.04 (inactive)	0.996 (inactive)	1.03 (inactive)
CN1CCN(C2Cc3ccccc3Sc3ccc(Cl)cc32)CC1 (stereo unspecified) [Octoclothepin maleate salt] (20 µM)	0.962	0.98	0.941	0.931	1.01 (inactive)	1.05 (inactive)	0.848 (inactive)	1.06 (inactive)	1 (inactive)	1.1 (inactive)	0.99 (inactive)	0.992 (inactive)
CC[N+](C)(C)Cc1ccccc1Br [Bretylium tosylate] (20 µM)	1.03	1.02	1.06	0.996	0.853 (inactive)	0.973 (inactive)	1.03 (inactive)	1 (inactive)	0.998 (inactive)	0.937 (inactive)	1.02 (inactive)	1.05 (inactive)
CC1(C)NC(=O)N(c2ccc([N+](=O)[O-])c(C(F)(F)F)c2)C1=O [Nilutamide] (20 µM)	0.998	1.02	0.999	0.98	1.05 (inactive)	0.955 (inactive)	0.957 (inactive)	1.1 (inactive)	1.01 (inactive)	0.987 (inactive)	0.995 (inactive)	0.981 (inactive)
